The list is not random: actives were taken first. Their share in the collection is about 5.7%.
KB-V1 MDR tox: kills drug-selected multidrug resistant KB-V1 cells. actives 3.4% (n = 400,000). AID 1347076. KB-V1 MDR cells viability, CellTiter-Glo, 72 h. Potency, µM (highest dose often 46.1 µM), most hits filed as cytotoxic; further: nearly all actives have a fitted effect of over 60% in size
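KB-V1 MDR subline cells in DMEM (phenol-red free, 10% FBS) exposed to compounds in qHTS concentration series for 72 h at 37 degrees C. Viability read by CellTiter-Glo luminescence; concentration-effect curves fitted after normalization and correction.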
HT1080-NT tox: kills 2HG-producing HT-1080-NT fibrosarcoma cells; actives 1.6% (n = 360,000); HT-1080-NT fibrosarcoma viability, CellTiter-Glo ATP luminescence, 48 h; Potency, µM (series often up to 46.1 µM), for the others: at the highest dose activity, negative = less viability, hits mostly cytotoxic;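 further: NT is the 2HG producing partner of a matched IDH1 knockdown line; 0% = DMSO-treated cells and -100% = media-only wells without cells; nearly all actives have a fitted effect of over 55% in size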
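750 cells/well, RPMI + 5% FBS; 2 h settle, compound pin-transfer, 48 h at 37 degrees C. CellTiter-Glo 10 min RT, luminescence. Normalized to DMSO and media-only wells.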
KB-3-1 cytotox: KB-3-1 parental cell cytotoxicity; Potency, µM (highest dose often 46.1 µM), most hits filed as cytotoxic; KB-3-1 viability, CellTiter-Glo ATP luminescence, 72 h; AID 1347075; actives 1.4% (n = 400,000); further: nearly all actives have a fitted effect of over 60% in size
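72 h, 37 °C compound treatment of KB-3-1 parental cells; CellTiter-Glo added, 10 min, luminescence read. Data corrected against DMSO-only plates and normalized before curve fitting.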
HT1080 IDH1KD tx: toxicity to HT-1080 IDH1 knockdown cells (counter line) | Potency, µM (titrated, usually from 46.1 µM), without a hit: at the highest dose activity, negative = toxicity, actives largely listed as cytotoxic | actives 2% (n = 360,000) | AID 686971 | HT-1080 IDH1 knockdown viability, ATP luminescence, 48 h;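 further: 0% = DMSO wells and -100% = cell-free medium wells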
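Viability of IDH1-knockdown HT-1080 fibrosarcoma cells was assessed by CellTiter-Glo after 48 h at 37 °C with titrated compound; concentration-effect curves were classified by fit quality and response size.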
An asterisk follows results filed as active; i = inactive; ? = inconclusive; . = not tested or not shown; ! = a repeat was not active; [ ] = remark or other dose. The call rests on the fitted dose curve; in most records, active means well fitted curve in the direction sought with a large enough effect; inconclusive means small, poorly fitted or top-dose-only effect, or another doubt; inactive means no such curve, though single readings can be large; an effect the other way counts as inactive or inconclusive. Unless noted, on the % scale 0 is the no-effect control and ±100 the full control effect; potency means the concentration at half of the fitted maximal effect.

SMILES	KB-V1 MDR tox	HT1080-NT tox	KB-3-1 cytotox	HT1080 IDH1KD tx
NS(=O)(=O)c1ccc(NC(=O)CN2CCN(c3ccc(F)cc3)CC2)cc1	i	.	i	.
COC(=O)c1c(NC(=O)Cn2cnc([N+](=O)[O-])n2)sc2c1CCC(C)C2 (stereo not drawn)	16µM*	9%	i	8%
COc1cccc(CNC(=O)c2cccc(-n3c(C)nc4cccnc43)c2)c1OC	i	.	i	.
O=C1C=CC(=O)N1c1cccc(-c2ccccc2)c1	i	21µM*	i	?
O=C(CCCN1C(=O)/C(=C\c2cccc(Br)c2)SC1=S)Nc1cccnc1	i	16µM*	i	13µM*
O=C(c1cccs1)n1nc(-c2ccccc2)nc1NCc1ccc(F)cc1	13µM*	17%	?	-11%
Cc1cc2c(n1-c1ccc(Br)cc1)CC(C)(C)CC2=O	26µM*	10%	i	7%
COc1cc2c(cc1OC)C(c1ccc(F)cc1)N(c1ccccc1)C(=O)C2 (stereo not drawn)	i	.	i	.
O=C(Nc1ccc(Oc2cccnc2)cc1)c1ccccc1F	16µM*	11%	?	1%
CN(C1=C(N2CCOCC2)C(=O)c2ccccc2C1=O)c1ccccc1	12µM*	-17%	i	-28%
Cc1ccc(Cn2ncc3c(N4CCN(c5ccc(C)cc5)CC4)ncnc32)cc1	?	6%	i	-15%
CC(=O)Oc1ccc2c(c1)CCC1C2CCC2(C)C(OC(C)=O)CCC12 (stereo not drawn)	10µM*	-1%	?	0%
CCOC(=O)c1ccsc1NC(=O)CCS(=O)(=O)c1ccccc1	.	2%	.	-15%
CCOc1ccccc1C(=O)Nc1c(NC)c2ccccc2oc1=O	i	.	i	.
CCN1C(=O)CCN(C2CCCC2)c2nc(Nc3ccc(C(=O)NC4CCN(C)CC4)cc3OC)ncc21	i	?	9.2µM*	21µM*
CN1C(C(=O)c2ccccc2)=C(OC(=O)c2ccc(Br)cc2)c2ccccc2S1(=O)=O	i	.	i	.
COc1ccc(N2CCC(CNC(=O)Nc3cccc(OC)c3)C2)cc1 (stereo not drawn)	21µM*	-25%	i	-30%
Cn1c(=O)[nH]c(=O)c2c1nc(Br)n2C/C=N/Nc1ccccc1	i	3.7µM*	16µM*	5.8µM*
COc1cc(SC)ccc1C(=O)Nc1ccc(Cl)cn1	13µM*	4%	?	6%
CC(C)(C)c1ccc(CN(Cc2ccco2)Cc2nnnn2C2CCCC2)cc1	16µM*	-2%	i	?
COc1cc(OC)c(OC)cc1CNC(=O)c1cc(S(=O)(=O)N(C)c2ccccc2OC)ccc1C	?	-6%[9.24 µM]	i	-10%
C(=C\c1ccccc1)/CN1CCN(C(c2cc3ccccc3o2)c2nnnn2Cc2ccccc2)CC1 (stereo not drawn)	16µM*	18%	i	9%
CCOC(=O)[C@]12CCCC=C1N(Cc1ccc3c(c1)OCO3)C(=O)[C@H](CC(=O)NCc1ccc(OC)c(OC)c1)C2	i	3%	i	8%
COC(=O)[C@H](C)NC(=O)Nc1ccc(OC)cc1OC	i	7%	i	4%
CC1CCCN(C(=O)c2cccc(S(=O)(=O)Nc3cc(C(F)(F)F)ccc3Cl)c2)C1 (stereo not drawn)	18µM*	-3%	i	21%
SMILES	KB-V1 MDR tox	HT1080-NT tox	KB-3-1 cytotox	HT1080 IDH1KD tx
c1ccc(COn2nnc3ccccc32)c(COn2nnc3ccccc32)c1	16µM*	-5%	i	-2%
Cc1cccc(Nc2nc3c(S(=O)(=O)c4ccc(Br)cc4)nnn3c3ccsc23)c1C	i	.	i	.
O=C(Nc1ccc(Cc2ccncc2)cc1)c1cccc([N+](=O)[O-])c1	?	0%	i	-15%
CCCCn1c(NC(=O)c2ccccc2Cl)c(C#N)c2nc3ccccc3nc21	?	5.8µM*	?	9.2µM*
COC(=O)c1cccc(NS(=O)(=O)c2ccc(OC)cc2)c1C	9.2µM*	12µM*	8.2µM*	-23%[9.24 µM]
COc1cc(-c2nnc3sc(C4CCCCC4)nn23)cc(OC)c1OC	18µM*	-8%	?	-23%
Cc1sc2ncn(CC(=O)N3CCN(c4ccccc4F)CC3)c(=O)c2c1S(=O)(=O)N1CCN(c2ncccn2)CC1	i	.	i	.
Cc1ccc(C)c(-c2nc(Cn3c(=O)cc(-c4ccccc4)c4c(C)nn(C)c43)c(C)o2)c1	i	.	i	.
O=C(Nc1ccc(N2CCN(C(=O)c3ccccc3)CC2)c(Cl)c1)c1ccco1	?	-20%	?	?
CC(=O)c1cccc(-c2ccnc3c2CC(C(=O)Nc2cccc(OC(F)(F)F)c2)O3)c1 (stereo not drawn)	i	?	i	16µM*
Cc1nc2ccc(NC(=O)Cc3ccc4c(c3)OCCO4)cc2s1	15µM*	5%	i	-6%
COc1ccc(OC)c(NS(=O)(=O)c2ccc(SC)cc2)c1	4.1µM*	?	7.3µM*	?
O=c1n2c(c(O)n1C1CCCCC1)C(c1ccccc1)=Nc1ccccc1C2	16µM*	-1%	i	10%
CC(=O)c1c(C)oc2ccc(NS(=O)(=O)c3ccc(C)cc3)cc12	?	-10%	i	-9%
Cc1ccc(SC2=NS(=O)(=O)c3ccccc32)c(C)c1	i	.	i	.
Cc1ccc2[nH]c(=O)c(CN(CCO)Cc3nnnn3Cc3ccccc3)cc2c1	i	.	?	.
COc1ccc(Oc2nc3c(c(=O)n(C)c(=O)n3C)n2Cc2ccccc2Cl)cc1	i	.	i	.
O=C(Nc1ccc(S(=O)(=O)NCc2cccnc2)cc1)c1ccccc1Cl	i	1%	i	-9%
Cn1c(=O)c2c(nc(NCc3cccnc3)n2Cc2cccc(C(F)(F)F)c2)n(C)c1=O	?	21µM*	i	2%[9.24 µM]
COc1ccc(-c2cc3c(nn2)-c2ccccc2C3=O)cc1	7.3µM*	-24%	?	-15%
CCN(CC)c1ccc(/C=N/NC(=O)OC)c(O)c1	?	-7%	i	12%[9.24 µM]
COc1cc2sc3ccc(-c4ccc(N(C)C)nc4)cc3c(=O)c2cc1OC	i	11%	i	17%
CCOC(=O)c1sc2nc(C3CC3)cc(-c3ccc(F)cc3)c2c1N	15µM*	15%	i	8%
C(=N\NC1=Nc2cccc3cccc1c23)/c1cccnc1	16µM*	-18%	i	-13%
COC(=O)c1cc(NC(=O)[C@H](CCS(C)(=O)=O)N2Cc3ccccc3C2=O)cc(C(=O)OC)c1	i	.	i	.
CCCCC(O)(c1ccc(OC)cc1)C(CN1CCOCC1)c1ccccc1 (stereo not drawn)	?	?	i	?
COc1cccc(NC(=O)c2nnn(Cc3ccc(OC)c(Br)c3)c2N)c1	i	.	i	.
